Assay results: the supplement of paper PMC8728848
This excerpt belongs to a sample that is enriched for the strongest signals.

Assays:
Assay in all cases: glycan array binding signal (z-score within array); higher = stronger binding
Conditions in all cases: glycan notation: IUPAC condensed, linker removed
[1] = biological target: Fuc(a1-2)Gal
Outline: (§1)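 Glycan array binding is given as a within-array Z-score, which can be read as non-binding when negative. The arrays, 3228 of them, came from the Consortium for Functional Glycomics database and were retained only where the protein sequence was available. Z-scores were averaged across arrays of the same protein sequence at different concentrations or buffers and across linkers.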

[2] = biological target: Fuc(a1-2)Gal(b1-3)GlcNAc
Outline: as §1

[3] = biological target: Fuc(a1-2)Gal(b1-3)GlcNAc(b1-2)Man(a1-3)[Fuc(a1-2)Gal(b1-3)GlcNAc(b1-2)Man(a1-6)]Man(b1-4)GlcNAc(b1-4)GlcNAc
Outline: as §1

[4] = biological target: Fuc(a1-2)Gal(b1-3)GlcNAc(b1-2)Man(a1-3)[Fuc(a1-2)Gal(b1-3)GlcNAc(b1-2)Man(a1-6)]Man(b1-4)GlcNAc(b1-4)[Fuc(a1-6)]GlcNAc
Outline: as §1

[5] = biological target: Fuc(a1-2)Gal(b1-3)GlcNAc(b1-3)GalNAc
Outline: as §1

[6] = biological target: Fuc(a1-2)Gal(b1-3)[Fuc(a1-4)]GlcNAc(b1-2)Man(a1-3)[Fuc(a1-2)Gal(b1-3)[Fuc(a1-4)]GlcNAc(b1-2)Man(a1-6)]Man(b1-4)GlcNAc(b1-4)[Fuc(a1-6)]GlcNAc(b1-4)[Fuc(a1-6)]GlcNAc
Outline: as §1

[7] = biological target: Fuc(a1-2)Gal(b1-4)GlcNAc
Outline: as §1

[8] = biological target: Fuc(a1-2)Gal(b1-4)[Fuc(a1-3)]GlcNAc(b1-2)Man(a1-3)[Fuc(a1-2)Gal(b1-4)[Fuc(a1-3)]GlcNAc(b1-2)Man(a1-6)]Man(b1-4)GlcNAc(b1-4)[Fuc(a1-6)]GlcNAc
Outline: as §1

[9] = biological target: Fuc(a1-2)Gal6S(b1-4)Glc
Outline: as §1

[10] = biological target: Fuc(a1-2)[Gal(a1-3)]Gal(b1-3)GlcNAc(b1-3)GalNAc
Outline: as §1

[11] = biological target: Fuc(a1-2)[Gal(a1-4)]Gal(b1-4)GlcNAc
Outline: as §1

[12] = biological target: Fuc(a1-3)[Gal(b1-4)]GlcNAc(b1-2)Man
Outline: as §1

[13] = biological target: Fuc(a1-3)[Gal(b1-4)]GlcNAc(b1-2)Man(a1-3)[Fuc(a1-3)[Gal(b1-4)]GlcNAc(b1-2)Man(a1-6)]Man(b1-4)GlcNAc(b1-4)GlcNAc
Outline: as §1

[14] = biological target: Fuc(a1-3)[Gal(b1-4)]GlcNAc(b1-6)GalNAc
Outline: as §1

[15] = biological target: Gal(a1-3)Gal(b1-3)GlcNAc(b1-2)Man
Outline: as §1

[16] = biological target: Gal(a1-3)Gal(b1-4)GlcNAc(b1-6)GalNAc
Outline: as §1

[17] = biological target: Gal(a1-3)[Gal(a1-4)]Gal(b1-4)GlcNAc
Outline: as §1

[18] = biological target: Gal(a1-4)Gal(b1-4)GlcNAc
Outline: as §1

[19] = biological target: Gal(b1-2)Gal
Outline: as §1

[20] = biological target: Gal(b1-4)GlcNAc
Outline: as §1

[21] = biological target: Gal(b1-4)GlcNAc(b1-3)Gal(b1-4)Glc
Outline: as §1

[22] = biological target: Gal(b1-4)GlcNAc(b1-3)Gal(b1-4)GlcNAc(b1-2)Man(a1-3)[Gal(b1-4)GlcNAc(b1-3)Gal(b1-4)GlcNAc(b1-2)Man(a1-6)]Man(b1-4)GlcNAc(b1-4)GlcNAc
Outline: as §1

[23] = biological target: GalNAc(b1-3)Gal
Outline: as §1

[24] = biological target: GalNAc(b1-3)Gal(a1-4)Gal(b1-4)GlcNAc(b1-3)Gal(b1-4)Glc
Outline: as §1

[25] = biological target: Glc(b1-4)Glc
Outline: as §1

[26] = biological target: GlcA3S(b1-3)Gal(b1-4)GlcNAc(b1-3)Gal(b1-4)Glc
Outline: as §1

[27] = biological target: GlcNAc(b1-2)[GlcNAc(b1-4)]Man(a1-3)[GlcNAc(b1-4)][GlcNAc(b1-2)Man(a1-6)]Man(b1-4)GlcNAc(b1-4)GlcNAc
Outline: as §1

[28] = biological target: GlcNAc(b1-3)Gal(b1-4)Glc
Outline: as §1

[29] = biological target: GlcNAc(b1-3)Gal(b1-4)GlcNAc(b1-2)Man(a1-3)[GlcNAc(b1-3)Gal(b1-4)GlcNAc(b1-2)Man(a1-6)]Man(b1-4)GlcNAc(b1-4)[Fuc(a1-6)]GlcNAc
Outline: as §1

[30] = biological target: GlcNAc(b1-3)Gal(b1-4)GlcNAc(b1-3)Gal(b1-4)GlcNAc(b1-2)Man(a1-3)[GlcNAc(b1-3)Gal(b1-4)GlcNAc(b1-3)Gal(b1-4)GlcNAc(b1-2)Man(a1-6)]Man(b1-4)GlcNAc(b1-4)[Fuc(a1-6)]GlcNAc
Outline: as §1

[31] = biological target: GlcNAc(b1-3)Gal(b1-4)GlcNAc(b1-3)Gal(b1-4)GlcNAc(b1-3)Gal(b1-4)GlcNAc(b1-2)[GlcNAc(b1-3)Gal(b1-4)GlcNAc(b1-3)Gal(b1-4)GlcNAc(b1-3)Gal(b1-4)GlcNAc(b1-6)]Man(a1-6)[GlcNAc(b1-3)Gal(b1-4)GlcNAc(b1-3)Gal(b1-4)GlcNAc(b1-3)Gal(b1-4)GlcNAc(b1-2)Man(a1-3)]Man(b1-4)GlcNAc(b1-4)[Fuc(a1-6)]GlcNAc
Outline: as §1

[32] = biological target: Man(a1-2)Man(a1-3)Man
Outline: as §1

[33] = biological target: Man(a1-3)[Man(a1-6)]Man(b1-4)GlcNAc(b1-4)GlcNAc
Outline: as §1

[34] = biological target: Neu5Ac(a2-3)Gal(b1-3)GlcNAc(b1-3)GalNAc
Outline: as §1

[35] = biological target: Neu5Ac(a2-3)Gal(b1-3)[Fuc(a1-4)]GlcNAc
Outline: as §1

[36] = biological target: Neu5Ac(a2-3)Gal(b1-4)GlcNAc(b1-2)Man(a1-3)[Neu5Ac(a2-3)Gal(b1-4)GlcNAc(b1-2)Man(a1-6)]Man(b1-4)GlcNAc(b1-4)[Fuc(a1-6)]GlcNAc
Outline: as §1

[37] = biological target: Neu5Ac(a2-3)Gal(b1-4)[Fuc(a1-3)]GlcNAc(b1-3)GalNAc
Outline: as §1

[38] = biological target: Neu5Ac(a2-6)Gal(b1-4)GlcNAc(b1-2)Man
Outline: as §1

[39] = biological target: Neu5Ac(a2-6)Gal(b1-4)GlcNAc(b1-2)Man(a1-3)[GlcNAc(b1-2)Man(a1-6)]Man(b1-4)GlcNAc(b1-4)GlcNAc
Outline: as §1

[40] = biological target: Neu5Ac(a2-6)Gal(b1-4)GlcNAc(b1-2)Man(a1-3)[Neu5Ac(a2-6)Gal(b1-4)GlcNAc(b1-2)Man(a1-6)]Man(b1-4)GlcNAc(b1-4)GlcNAc
Outline: as §1

[41] = biological target: Neu5Ac(a2-6)Gal(b1-4)GlcNAc(b1-2)Man(a1-6)Man(b1-4)GlcNAc(b1-4)GlcNAc
Outline: as §1

[42] = biological target: Neu5Ac(a2-6)GlcNAc(b1-4)GlcNAc(b1-4)GlcNAc
Outline: as §1

[43] = biological target: Neu5Ac(a2-8)Neu5Gc(a2-3)Gal(b1-4)GlcNAc
Outline: as §1

[44] = biological target: Neu5Gc(a2-3)Gal(b1-4)Glc
Outline: as §1

[45] = biological target: Neu5Gc(a2-6)GalNAc
Outline: as §1

[46] = biological target: Neu5Gc(a2-8)Neu5Gc(a2-3)Gal(b1-4)GlcNAc(b1-3)Gal(b1-4)GlcNAc
Outline: as §1

B1: PX14375D-bvu-513-34-513 (Bacteroides vulgatus) (protein)
chain: TEDTFWKDETDFNLALTSCYTPLKNALNGGYYGTRGVMLRIARADEVDFRNDISDVYTVNRFTNSNTNSLTQGMFYQFYNALYRTNSIMQKLEEKKEQFSTDFQNSVKGECLFIRGFYLFQLAKEFKDAPLRLTASQSPSTFPLAKSSQADIWAQAKEDLKTAASLLPITNKIGKPTQGAAYAALGKIYVYEENWQEAINVLEPLTQNPYTYKLVEDFNWNFDDTHENNAESIFELLIEDVGGTDLWGDGENINSTQSNTRPKEYAAAEVGGWYEANPTQQIMDIFWKEKDKDGNFDYRARCSVAWDYEGCTYYQRPFREVFAQDKWKTYWILKYQNWKTQKDEPAPPKSFINERAIRYADVLLMLAEAYMNKGALDTSIGYINQIRRRANLNDYSGPITKEGVFEDLVHQRAIEFFVEGERFYDLRRWGLLEQTLKTCDDTRYKNYQTGKSDNINKFNYFPIPAKELDTNPLCTPSEGW
glycan array binding signal (z-score) [1]: 0.373 | glycan array binding signal (z-score) [2]: -0.892 | glycan array binding signal (z-score) [3]: 1.56 | glycan array binding signal (z-score) [4]: 0.425 | glycan array binding signal (z-score) [5]: -0.35 | glycan array binding signal (z-score) [6]: 2.03 | glycan array binding signal (z-score) [7]: 0.501 | glycan array binding signal (z-score) [8]: 1.81 | glycan array binding signal (z-score) [9]: -0.059 | glycan array binding signal (z-score) [10]: -0.366 | glycan array binding signal (z-score) [11]: -0.107 | glycan array binding signal (z-score) [12]: 2.96 | glycan array binding signal (z-score) [13]: -0.56 | glycan array binding signal (z-score) [14]: 0.851 | glycan array binding signal (z-score) [15]: -0.81 | glycan array binding signal (z-score) [16]: 0.081 | glycan array binding signal (z-score) [17]: 2.92 | glycan array binding signal (z-score) [18]: 0.227 | glycan array binding signal (z-score) [19]: -0.667 | glycan array binding signal (z-score) [20]: 0.126 | glycan array binding signal (z-score) [21]: -0.017 | glycan array binding signal (z-score) [22]: 1.87 | glycan array binding signal (z-score) [23]: -0.306 | glycan array binding signal (z-score) [24]: 0.403 | glycan array binding signal (z-score) [25]: 0.371 | glycan array binding signal (z-score) [26]: -0.213 | glycan array binding signal (z-score) [27]: -0.188 | glycan array binding signal (z-score) [28]: -0.384 | glycan array binding signal (z-score) [29]: 1.56 | glycan array binding signal (z-score) [30]: 1.62 | glycan array binding signal (z-score) [31]: 2.65 | glycan array binding signal (z-score) [32]: -1 | glycan array binding signal (z-score) [33]: 0.478 | glycan array binding signal (z-score) [34]: -0.439 | glycan array binding signal (z-score) [35]: 1.67 | glycan array binding signal (z-score) [36]: -0.211 | glycan array binding signal (z-score) [37]: 1.33 | glycan array binding signal (z-score) [38]: -0.379 | glycan array binding signal (z-score) [39]: -0.096 | glycan array binding signal (z-score) [40]: -0.145 | glycan array binding signal (z-score) [41]: 0.342 | glycan array binding signal (z-score) [42]: 0.337 | glycan array binding signal (z-score) [43]: 18.8 | glycan array binding signal (z-score) [44]: -0.166 | glycan array binding signal (z-score) [45]: -0.168 | glycan array binding signal (z-score) [46]: -0.969
